The record followed here is article PMC5540273 (PLoS ONE, 2017).

Some test systems named below: ERN1; FER; FES; FGFR1; FGFR2; FGFR3; FGFR4.
Common to all, as to details: concentration: 1 μM, replicates: in singlicate; n = 1
In a further experiment the test system is T1, ERK5.
T1 construct: gene MAPK7

Another experiment deals with T2, ERK8.
T2 construct: gene MAPK15

A further experiment relates to T3, FAK.
T3 construct: gene PTK2

Molecules are shown by their SMILES.
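Further: KINOMEscan kinase panel screen.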

Turning to `Cc1nc(N(C)[C@H]2CN(C(=O)CC#N)CC[C@H]2C)c2cc[nH]c2n1`, the “%Inh” value in the experiment with ERK5 is listed as 7%; in the experiment with ERK8, 1%; with ERN1 it was 12%; with FAK, 0%; in the experiment on FER, 0%; in the experiment with FES, 9%. In addition, the “%Inh” value in the experiment with FGFR1 is given as 1%; in the experiment with FGFR2, 6%; in the experiment with FGFR3, 0%; with FGFR4 it was 0%.
`Nc1ncnc2c1ncn2-c1ccc(Cl)cc1` [AH2635]: the “%Inh” value worked out at 0% with ERK5; 0% with ERK8; 0% in the experiment with ERN1; 0% in the experiment on FAK; 26% in the experiment on FER; 0% in the experiment on FES. Besides, the “%Inh” value with FGFR1 turned out to be 0%; in the experiment with FGFR2, 0%; in the experiment with FGFR3 it was 8%; in the experiment with FGFR4, 0%.
Consider `OCCCNc1nccc(-c2c(-c3cccc(C(F)(F)F)c3)nn3cc(C(F)(F)F)ccc23)n1` [GW630813], for which the “%Inh” value stood at 0% in the experiment with ERK5; 0% in the experiment on ERK8; 0% in the experiment on ERN1; 0% in the experiment with FAK; 8% in the experiment on FER; 0% in the experiment on FES. In addition, the “%Inh” value in the experiment with FGFR1, in the experiment with FGFR2, with FGFR3 and in the experiment with FGFR4 was 0% throughout.
Consider `Cc1nnc(-c2ccc(C)c(-c3ccc(C(=O)O)cc3)c2)o1` [GW608005], for which the “%Inh” value in the experiment with ERK5 is given as 0%; in the experiment on ERK8, 20%; with ERN1, 5%; in the experiment with FAK, 0%; with FER, 0%; in the experiment with FES it was 0%. In addition, the “%Inh” value in the experiment on FGFR1 turned out to be 5%; in the experiment on FGFR2, 0%; with FGFR3, 0%; in the experiment with FGFR4, 0%.
